According to PubChem BioAssay (NCI):
The panel holds about 83,000 compounds, 20% with a hit somewhere; the sample as a whole holds those more often.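 Activity criterion: percent growth below 10, measured after cells in 96-well plates were exposed to a single compound concentration for 48 hours.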 Calls of active or inactive are those of the source.

Assays:
Experiment in all cases: NCI-60 one-dose screen, 48 h (100 = growth as untreated, 0 = no growth, -100 = all killed)
Settings in all cases: 10 µM unless noted
[1] = tested on: DU-145 prostate
[2] = tested on: K-562 leukemia
[3] = tested on: MALME-3M melanoma
[4] = tested on: MDA-MB-231 breast
[5] = tested on: RXF 393 renal
[6] = tested on: SF-268 CNS
[7] = tested on: SF-295 CNS
[8] = tested on: SF-539 CNS
[9] = tested on: UACC-257 melanoma
[10] = tested on: M14 melanoma

Measured: growth

CCSc1nc(-c2ccco2)n2nc(-c3ccco3)cc2n1
inactive: [1] 118% | [2] 116% | [3] 116% | [4] 88.1% | [5] 101% | [6] 113% | [7] 101% | [8] 100% | [9] 102% | [10] 121%

COc1cccc2c1C(=O)c1c(O)c3c(c(O)c1C2=O)C[C@@](O)(C(C)=O)C[C@@H]3O[C@H]1C[C@H](N)[C@H](O)[C@H](C)O1
active: [1] 1.62% | [2] -4.44% | [3] -70.7% | [4] -14.6% | [5] -65.1% | [6] -43.8% | [7] -30.8% | [8] -43.1% | [9] -47.3% | [10] -86.5%

COc1c(O)cc2c(c1CC=C(C)C)OC(=O)c1c(cc(O)c(CC=C(C)C)c1O)O2
inactive: [1] 71.6% | [2] 23.9% | [3] 113% | [6] 41% | [7] 81% | [8] 68.8% | [9] 92.6% | [10] 27.3%
active: [4] 4.16% | [5] -43.5%

Cn1cc(NC(=O)Nc2cc(C(=O)O)n(C)c2)cc1C(=O)O
inactive: [1] 121% | [2] 83.1% | [3] 89.1% | [4] 98.3% | [6] 122% | [7] 99.4% | [8] 103% | [9] 106% | [10] 108%
active: [5] 9.73%

CN[C@@H]1C(OC2[C@H](O[C@H]3[C@H](O)[C@@H](O)[C@H](N=C(N)N)[C@@H](O)[C@@H]3N=C(N)N)OC(C)[C@]2(O)CO)OC(CO)C(O)C1O (stereo partly drawn)
inactive: [1] 109% | [2] 113% | [3] 106% | [4] 104% | [5] 114% | [6] 118% | [7] 103% | [8] 109% | [9] 107% | [10] 112%

CCN(CC)CCCCCCCNc1c2ccc(Cl)cc2nc2ccc(OC)cc12
active: [1] -28.6% | [2] -21.5% | [3] -20.6% | [4] -30% | [5] -70.8% | [6] -59.1% | [7] -51.6% | [8] -71.2% | [9] -84.3% | [10] -48.8%

CCCCCCCCCCCCCCCCNC(=O)Nc1ccc2ccccc2c1
inactive: [1] 126% | [2] 111% | [3] 95.4% | [4] 98.1% | [5] 104% | [6] 126% | [7] 106% | [8] 106% | [9] 95.5% | [10] 94.9%

O=Cc1ncc(-c2ccc(C(F)(F)F)cc2)c(NC2CCCCCC2)n1
active: [1] -92.9% [100 µM] | [2] -50.2% [100 µM] | [3] -92% [100 µM] | [4] -87.8% [100 µM] | [5] -80.2% [100 µM] | [6] -83.9% [100 µM] | [7] -86.3% [100 µM] | [8] -96.8% [100 µM] | [9] -92% [100 µM] | [10] -91.6% [100 µM]

C[C@H]1O[C@@H](O[C@H]2[C@@H](O)C[C@H](O[C@H]3[C@@H](O)C[C@H](O[C@H]4CC[C@]5(C)C6CC[C@]7(C)[C@@H](C8=CC(=O)OC8)CC[C@]7(O)C6CC[C@@H]5C4)O[C@@H]3C)O[C@@H]2C)C[C@H](O)[C@@H]1O (stereo partly drawn)
active: [1] -100% | [2] -45% | [3] -63.9% | [4] -48.6% | [5] -27.1% | [6] -100% | [7] -98.2% | [8] -94.6% | [9] -100% | [10] -81.1%

O=C(COc1ccc(/C=C2\Cc3ccccc3C2=O)cc1)c1ccc(Cl)cc1
inactive: [1] 117% | [2] 92.9% | [3] 124% | [4] 82.2% | [5] 121% | [6] 120% | [7] 121% | [8] 101% | [9] 100% | [10] 104%

Clc1ccc2[nH]cc(-c3cncn3CCc3ccccc3)c2c1
inactive: [1] 80.9% | [2] 26.9% | [3] 43.8% | [4] 65.9% | [5] 52.3% | [6] 46.3% | [7] 43.5% | [8] 69.7% | [9] 50.2% | [10] 68.6%

CCN(CC)CCNCC(=O)Oc1ccc(/C=C/C(=O)CC(=O)/C=C/c2ccc(OC(=O)CNCCN(CC)CC)c(OC)c2)cc1OC
inactive: [4] 14% | [6] 13.5% | [7] 27.3% | [9] 53.7%
active: [1] -56.6% | [2] -37.7% | [3] -0.278% | [5] -73% | [8] -35.9% | [10] -18.6%

COc1cccc(-c2nc(-c3ccc(N)cc3)co2)c1
inactive: [1] 102% | [2] 84.5% | [3] 114% | [4] 88.1% | [5] 93.2% | [6] 128% | [7] 92.8% | [8] 110% | [9] 93.1% | [10] 91.1%

O=c1ccn(C2CC=C(CO)O2)c(=O)[nH]1 (stereo not drawn)
inactive: [1] 108% | [2] 92.8% | [3] 80.9% | [4] 104% | [6] 109% | [7] 92.9% | [8] 99.8% | [9] 78.3% | [10] 81.4%
active: [5] 8.91%

CC[n+]1c(/C=C/c2ccc(N3CCCC3)cc2)cccc1/C=C/c1ccc(N2CCCC2)cc1
active: [1] -97.4% | [2] 8.88% | [3] -82.2% | [4] -80.6% | [5] -93.7% | [6] -90.3% | [7] -76.9% | [8] -87.2% | [9] -92.5% | [10] -65.3%

C/C(=C\CCc1ccoc1)CC/C=C(\C)CCCC1COC(=O)C1 (stereo not drawn)
inactive: [1] 105% | [2] 98.4% | [3] 89.5% | [4] 92.6% | [5] 99.1% | [6] 107% | [7] 99% | [8] 93.4% | [9] 101% | [10] 104%

Nc1ccn(C2O[C@H](CO)[C@@H](O)[C@@H]2O)c(=O)n1 (stereo partly drawn)
active: [10] -15.7%
inactive: [1] 29.6% | [2] 62.4% | [3] 57.2% | [4] 68.8% | [5] 83.4% | [6] 34% | [7] 50.8% | [8] 72.4% | [9] 54.5%

CC(=O)N1N=C(c2ccc3c(c2)OCO3)CC1c1c(C)nn(-c2ccccc2)c1N(C)Cc1ccccc1 (stereo not drawn)
inactive: [1] 94.6% | [2] 56.5% | [3] 84.8% | [4] 81% | [5] 79.2% | [6] 74.4% | [7] 68.9% | [8] 94.5% | [9] 56.7% | [10] 77.2%

O=C(/C=C/c1cccc(O)c1)c1cccc(-n2cc(-c3ccccc3)[nH]c2=O)c1
active: [1] -16.9% | [2] 1.71% | [3] 0.0704% | [4] -5.57% | [5] -62.4% | [6] 7.61% | [8] -27.4%
inactive: [7] 64.8% | [9] 95.6% | [10] 64.5%

COc1ccc2cc(C3=CC(=O)CCC3)ccc2c1
inactive: [1] 103% | [2] 105% | [3] 114% | [4] 99.6% | [5] 99.4% | [6] 103% | [7] 110% | [8] 95.7% | [9] 96.6% | [10] 104%

COc1cc(C2CC(C3C(=O)N(C)C(=O)N(C)C3=O)=NN2C=O)cc(OC)c1OC (stereo not drawn)
inactive: [1] 111% | [2] 88% | [3] 109% | [4] 103% | [5] 109% | [6] 102% | [7] 98.1% | [8] 104% | [9] 78.3% | [10] 84%

O=C(Nc1cccc(-n2cc(-c3ccncc3)c(-c3cc(O)cc(Cl)c3)n2)c1)Nc1ccc(Cl)c(Cl)c1
active: [1] -15.1% | [2] 1.06% | [3] -35.1% | [4] -38.1% | [5] -70.3% | [7] -50.5% | [8] -29% | [9] -70.7% | [10] -69.2%
inactive: [6] 16.2%

N#Cc1ncc(-c2ccc(C(F)(F)F)cc2)c(NC2CCCCCC2)n1
inactive: [1] 60.5% | [2] 13.6% | [4] 56.3% | [5] 36.6% | [6] 39.3% | [8] 74.4% | [10] 22.4%
active: [3] -49.2% | [7] -29.5%

CN1C(=O)C(C2=NN(C=O)C(c3ccc(F)cc3)C2)C(=O)N(C)C1=O (stereo not drawn)
inactive: [1] 106% | [2] 94.2% | [3] 95.8% | [4] 106% | [5] 95.5% | [6] 96.9% | [7] 99.2% | [8] 102% | [9] 69.3% | [10] 98.5%

C/C(=C\CCc1ccoc1)CC/C=C(\C)CCCNc1ccc(F)cc1
inactive: [1] 101% | [2] 68.6% | [3] 88.2% | [4] 72.9% | [5] 101% | [6] 90.1% | [7] 102% | [8] 89.6% | [9] 99.7% | [10] 103%

CCCCc1ccc(C(N)=O)nc1
inactive: [1] 102% | [2] 109% | [3] 108% | [4] 102% | [5] 103% | [6] 101% | [7] 109% | [8] 105% | [9] 97.8% | [10] 100%

Cc1nn(-c2ccccc2)c2nc(N)c(C3=NCCO3)nc12
inactive: [1] 114% | [2] 102% | [3] 88.6% | [4] 87% | [5] 108% | [6] 111% | [7] 90.8% | [8] 99.6% | [10] 105%
